Some test systems named below: SR leukemia; RPMI-8226 leukemia; OVCAR-8 ovarian; OVCAR-5 ovarian; OVCAR-4 ovarian; SK-OV-3 ovarian; IGROV1 ovarian; OVCAR-3 ovarian; HS 578T breast; NCI/ADR-RES ovarian.
Test in all cases: NCI-60 one-dose screen, 48 h (100 = growth as untreated, 0 = no growth, -100 = all killed)
Details in all cases: 10 µM

Compounds without any hit were thinned out: in the full panel of roughly 83,000, 20% have a hit.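 Method: cells in 96-well plates; compound added at one concentration; 48 h incubation; percent growth measured; values under 10 scored active.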 Values without a mark were called inactive. The source made the active and inactive calls.

Turning to `COC1OC2COC(c3ccccc3)OC2C(=O)C1NC(=O)c1ccccc1` (centres undefined), the growth is 122% in the experiment on SR leukemia; 97.3% in the experiment with RPMI-8226 leukemia; 101% in the experiment with OVCAR-8 ovarian; 93.7% in the experiment with OVCAR-5 ovarian; 103% in the experiment on OVCAR-4 ovarian; 105% in the experiment with SK-OV-3 ovarian. In addition, the growth was 114% in the experiment on IGROV1 ovarian, 99.8% with OVCAR-3 ovarian, 96.6% in the experiment with HS 578T breast and 103% in the experiment on NCI/ADR-RES ovarian.

As for `COc1cc(CSc2nc3ccc(C)cc3c(=O)n2Cc2ccccc2)cc(OC)c1OC`, the growth was 18% with SR leukemia; 54.1% in the experiment on RPMI-8226 leukemia; 35.2% with OVCAR-8 ovarian; 45.4% with OVCAR-5 ovarian; 53.1% in the experiment on OVCAR-4 ovarian; 23.9% in the experiment on SK-OV-3 ovarian. The growth is 24.3% with IGROV1 ovarian, -22.7% (active) with OVCAR-3 ovarian, 20.7% in the experiment on HS 578T breast and 12.7% with NCI/ADR-RES ovarian.

With `N=C(N)c1ccc(-c2ccc(-c3ccccc3)s2)s1`, the growth in the experiment with SR leukemia was -40% (active); in the experiment with RPMI-8226 leukemia, -44.3% (active); with OVCAR-8 ovarian, -39.9% (active); in the experiment with OVCAR-5 ovarian, -23.7% (active); in the experiment with OVCAR-4 ovarian, -70.2% (active); in the experiment on SK-OV-3 ovarian, -50.1% (active). Besides, the growth is -31.1% (active) in the experiment with IGROV1 ovarian, -41.3% (active) in the experiment on OVCAR-3 ovarian, -21% (active) with HS 578T breast and -35.2% (active) in the experiment on NCI/ADR-RES ovarian.

Regarding `O=C(Cn1ccc(=O)[nH]c1=O)c1ccc([N+](=O)[O-])o1`, the growth with SR leukemia is 73.9%; in the experiment on RPMI-8226 leukemia, 65.5%; in the experiment on OVCAR-8 ovarian, 103%; in the experiment with OVCAR-5 ovarian, 114%; in the experiment on OVCAR-4 ovarian it was 97.9%; in the experiment on SK-OV-3 ovarian, 112%. Also, the growth in the experiment on IGROV1 ovarian was 123%; in the experiment on OVCAR-3 ovarian, 96.9%; in the experiment with HS 578T breast it was 116%; in the experiment with NCI/ADR-RES ovarian it was 107%.

On to `COc1cc(-c2cc(-c3cc(OC)c(OC)c(OC)c3)nc3nc(N)[nH]c(=O)c23)ccc1Oc1ccnc2cc(Cl)ccc12`, for which the growth with SR leukemia was 5.24% (active); with RPMI-8226 leukemia, 19.7%; in the experiment on OVCAR-8 ovarian it was 42.1%; with OVCAR-5 ovarian, 103%; in the experiment with OVCAR-4 ovarian it was 39%; in the experiment on SK-OV-3 ovarian it was 26.2%. The growth was 52.8% in the experiment with IGROV1 ovarian, -26.1% (active) in the experiment on OVCAR-3 ovarian, 36.3% in the experiment on HS 578T breast and 21.8% with NCI/ADR-RES ovarian.

In the case of `Cc1ccc([P+](Cc2ccc([N+](=O)[O-])cc2)(c2ccc(C)cc2)c2ccc(C)cc2)cc1`, the growth is 3.65% (active) in the experiment on SR leukemia; -25.3% (active) in the experiment on RPMI-8226 leukemia; 40.3% in the experiment with OVCAR-8 ovarian; 72.9% in the experiment with OVCAR-5 ovarian; 31.1% in the experiment on OVCAR-4 ovarian; 74.7% with SK-OV-3 ovarian. Further, the growth in the experiment on IGROV1 ovarian is 11.9%; with OVCAR-3 ovarian, 25.7%; with HS 578T breast it was 86.9%; in the experiment with NCI/ADR-RES ovarian it was 100%.

As for `COc1ccc(OC)c([N+](=O)[O-])c1C=O`, the growth in the experiment with SR leukemia is 37.2%; with RPMI-8226 leukemia, 75.1%; in the experiment on OVCAR-8 ovarian, 97.8%; with OVCAR-5 ovarian, 107%; in the experiment with OVCAR-4 ovarian, 105%; in the experiment with SK-OV-3 ovarian it was 101%. Besides, the growth is 101% in the experiment on IGROV1 ovarian, 101% with OVCAR-3 ovarian, 89.6% in the experiment on HS 578T breast and 113% in the experiment on NCI/ADR-RES ovarian.

`COc1ccc(-c2nc(-c3ccccc3)c(-c3ccccc3)[nH]2)cc1OC1CCCC1`: the growth is 41.9% in the experiment on SR leukemia; 56.6% with RPMI-8226 leukemia; 74.9% in the experiment on OVCAR-8 ovarian; 82.7% in the experiment with OVCAR-5 ovarian; 81.6% with OVCAR-4 ovarian; 89.3% in the experiment on SK-OV-3 ovarian. Also, the growth in the experiment on IGROV1 ovarian was 105%; in the experiment on OVCAR-3 ovarian, 81.4%; with HS 578T breast, 86.5%; with NCI/ADR-RES ovarian, 79.5%.

Consider `Cc1cn(C(=O)/C(Cl)=C(/Cl)C(=O)O)c2ccccc12`, for which the growth with SR leukemia was 101%; with RPMI-8226 leukemia, 82.4%; in the experiment with OVCAR-8 ovarian it was 110%; in the experiment on OVCAR-5 ovarian it was 103%; in the experiment with OVCAR-4 ovarian, 101%; with SK-OV-3 ovarian, 95.8%. Besides, the growth is 66.1% in the experiment on IGROV1 ovarian, 104% with OVCAR-3 ovarian, 97.8% in the experiment with HS 578T breast and 104% in the experiment on NCI/ADR-RES ovarian.

For `COCCOC(=O)NC(=O)Nc1ccc(C(=O)c2ccc(Cl)cc2)cc1`, the growth with SR leukemia was 22.2%; in the experiment with RPMI-8226 leukemia, 19.2%; in the experiment on OVCAR-8 ovarian, 40.4%; in the experiment on OVCAR-5 ovarian, 90.7%; in the experiment on OVCAR-4 ovarian, 56.9%; in the experiment with SK-OV-3 ovarian it was 27.2%. Moreover, the growth in the experiment on IGROV1 ovarian was 51.3%; in the experiment with OVCAR-3 ovarian, 6.85% (active); with HS 578T breast it was 32%; in the experiment with NCI/ADR-RES ovarian it was 18.9%.

For the compound `Cc1ccc2c3c(cccc13)-c1ccccc1C2=O`, the growth was 94.1% with SR leukemia; 97.8% in the experiment with RPMI-8226 leukemia; 94.2% in the experiment on OVCAR-8 ovarian; 113% in the experiment with OVCAR-5 ovarian; 105% with OVCAR-4 ovarian; 92.1% in the experiment with SK-OV-3 ovarian. For the same compound, the growth with IGROV1 ovarian is 94%; with OVCAR-3 ovarian, 108%; with HS 578T breast, 94%; with NCI/ADR-RES ovarian, 99%.

`Cc1cnc(C=O)c2cccc([N+](=O)[O-])c12`: the growth was 16.5% in the experiment on SR leukemia; 68.1% with RPMI-8226 leukemia; 87.3% in the experiment on OVCAR-8 ovarian; 95% with OVCAR-5 ovarian; 82.1% in the experiment on OVCAR-4 ovarian; 99.6% in the experiment on SK-OV-3 ovarian. Besides, the growth in the experiment with IGROV1 ovarian was 95.9%; in the experiment on OVCAR-3 ovarian it was 101%; with HS 578T breast, 94.9%.

As for `N#CCC1CCCC1`, the growth with SR leukemia was 81.6%; in the experiment on RPMI-8226 leukemia, 97.2%; in the experiment on OVCAR-8 ovarian, 98.9%; in the experiment on OVCAR-5 ovarian it was 105%; with OVCAR-4 ovarian, 95.7%; in the experiment on SK-OV-3 ovarian, 104%. The growth with IGROV1 ovarian was 118%; in the experiment with OVCAR-3 ovarian, 121%; with HS 578T breast, 106%; in the experiment with NCI/ADR-RES ovarian, 101%.

As for `CC(C)OCc1cc(CN2CCN(c3cccc(Cl)c3)CC2)c(O)c2ncccc12`, the growth in the experiment on SR leukemia is -30.6% (active); with RPMI-8226 leukemia, -25% (active); in the experiment on OVCAR-8 ovarian, -15.2% (active); with OVCAR-5 ovarian, 38.3%; in the experiment on OVCAR-4 ovarian, 15.7%; with SK-OV-3 ovarian it was 13.7%. The growth was 8.86% (active) in the experiment with IGROV1 ovarian, 2.88% (active) in the experiment with OVCAR-3 ovarian, -0.795% (active) in the experiment on HS 578T breast and -27.3% (active) with NCI/ADR-RES ovarian.

Values taken from PubChem BioAssay (NCI).
